Holding throughout (assay): DAPPL (digital affinity profiling via proximity ligation, sequencing); 10 mM Tris-HCl pH 7.5, 50 mM NaCl, 1 mM DTT, 4% glycerol, room temperature, 30 min; GST-TFs on glutathione beads, 16-mer random dsDNA library, 0.1% formaldehyde crosslink after washing; high values mean tight binding
One experiment addresses T1, FEV (Homo sapiens, UniProt Q99581 1-238).
T1 sequence: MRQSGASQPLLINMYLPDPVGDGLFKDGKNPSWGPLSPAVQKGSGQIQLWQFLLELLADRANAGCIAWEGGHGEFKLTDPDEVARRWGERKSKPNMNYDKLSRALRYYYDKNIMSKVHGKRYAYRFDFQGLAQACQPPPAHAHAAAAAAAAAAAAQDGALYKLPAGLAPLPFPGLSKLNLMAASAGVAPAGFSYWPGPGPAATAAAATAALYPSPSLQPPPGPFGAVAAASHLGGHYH
To be noted: protein: recombinant; tags: N-terminal GST; dsDNA, one strand shown. Summed up: (§1)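 Binding signal is each hexamer's read frequency for a factor divided by its frequency in the tag-only sample. The factors were GST-fused human transcription factors from yeast, captured on glutathione beads, DNA-barcoded and pooled with that sample. Pools were incubated with 200 nmole of a random double-stranded 16-mer DNA library in Tris/NaCl/DTT/glycerol buffer at room temperature for 30 min, then washed, crosslinked with 0.1% formaldehyde, proximity-ligated with BsaI/T4 ligase (1 h, 37 °C), PCR-amplified and sequenced on an Illumina NextSeq500.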

The target in a further experiment is ETV5 (Homo sapiens, UniProt P41161 1-510). The settings on record: protein: recombinant; tags: N-terminal GST; dsDNA, one strand shown. Summed up: as §1
The next experiment has as its target HSF1 (Homo sapiens, UniProt Q00613 1-529). To be noted: protein: recombinant; tags: N-terminal GST; chain copies: 3; dsDNA, one strand shown. Summed up:
as §1

The target in another experiment is T2, SPIC (Homo sapiens, UniProt Q8N5J4 1-248).
T2 sequence: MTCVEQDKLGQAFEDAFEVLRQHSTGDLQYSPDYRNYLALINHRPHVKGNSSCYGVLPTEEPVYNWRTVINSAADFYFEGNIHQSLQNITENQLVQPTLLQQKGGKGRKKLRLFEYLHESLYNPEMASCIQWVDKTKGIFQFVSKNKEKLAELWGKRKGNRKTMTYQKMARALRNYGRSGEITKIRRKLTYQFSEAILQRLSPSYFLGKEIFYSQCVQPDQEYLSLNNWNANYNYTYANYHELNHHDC
The settings on record: protein: recombinant; tags: N-terminal GST; dsDNA, one strand shown. Summed up: as §1

A further experiment concerns the target ELF4 (Homo sapiens, UniProt Q99607 1-663). To be noted: protein: recombinant; tags: N-terminal GST; dsDNA, one strand shown. Summed up: as §1
For the next experiment, the target named is T3, ELK4 (Homo sapiens, UniProt P28324-2 1-405).
T3 sequence: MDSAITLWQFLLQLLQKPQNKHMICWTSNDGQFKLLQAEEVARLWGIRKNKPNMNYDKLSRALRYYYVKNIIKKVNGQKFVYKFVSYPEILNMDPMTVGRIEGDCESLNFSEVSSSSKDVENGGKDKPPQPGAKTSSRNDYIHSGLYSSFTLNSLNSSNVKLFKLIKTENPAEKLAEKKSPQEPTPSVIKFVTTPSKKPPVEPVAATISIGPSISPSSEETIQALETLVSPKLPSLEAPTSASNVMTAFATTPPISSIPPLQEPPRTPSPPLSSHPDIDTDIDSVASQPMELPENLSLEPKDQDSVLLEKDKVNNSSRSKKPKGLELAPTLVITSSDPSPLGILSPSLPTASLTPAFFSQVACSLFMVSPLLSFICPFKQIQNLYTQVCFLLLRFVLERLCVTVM
To be noted: protein: recombinant; tags: N-terminal GST; dsDNA, one strand shown. Summed up:
as §1

For a further experiment, the target named is T4, ETV2 (Homo sapiens, UniProt O00321 1-342).
T4 sequence: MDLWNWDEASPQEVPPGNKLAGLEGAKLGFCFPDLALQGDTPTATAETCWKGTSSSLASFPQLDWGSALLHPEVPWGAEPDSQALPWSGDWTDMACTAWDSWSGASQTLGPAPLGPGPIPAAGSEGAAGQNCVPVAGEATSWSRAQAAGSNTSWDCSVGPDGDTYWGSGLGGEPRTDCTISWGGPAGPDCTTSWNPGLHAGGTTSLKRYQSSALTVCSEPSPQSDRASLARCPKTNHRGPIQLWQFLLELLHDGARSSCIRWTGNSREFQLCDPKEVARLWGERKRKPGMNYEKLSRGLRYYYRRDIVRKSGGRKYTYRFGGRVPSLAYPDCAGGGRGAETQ
To be noted: protein: recombinant; tags: N-terminal GST; dsDNA, one strand shown. Summed up:
as §1

For another experiment, the target named is T5, ELF3 (Homo sapiens, UniProt P78545 1-371).
T5 sequence: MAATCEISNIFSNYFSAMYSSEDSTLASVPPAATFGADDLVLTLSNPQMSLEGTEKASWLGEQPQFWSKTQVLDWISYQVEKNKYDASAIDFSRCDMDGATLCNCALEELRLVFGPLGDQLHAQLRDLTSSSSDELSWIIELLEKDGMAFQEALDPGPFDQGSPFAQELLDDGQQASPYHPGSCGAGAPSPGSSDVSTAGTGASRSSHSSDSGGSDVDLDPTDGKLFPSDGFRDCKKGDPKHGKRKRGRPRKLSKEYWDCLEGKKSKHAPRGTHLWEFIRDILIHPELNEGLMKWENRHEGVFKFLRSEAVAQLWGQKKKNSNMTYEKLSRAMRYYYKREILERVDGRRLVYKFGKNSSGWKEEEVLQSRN
To be noted: protein: recombinant; tags: N-terminal GST; dsDNA, one strand shown. Summed up:
as §1

The target in another experiment is CRX (Homo sapiens, UniProt O43186 1-299). The settings on record: protein: recombinant; tags: N-terminal GST; dsDNA, one strand shown. Summed up:
as §1

A further experiment addresses ETV1 (Homo sapiens, UniProt P50549 1-477). The settings on record: protein: recombinant; tags: N-terminal GST; dsDNA, one strand shown. Summed up: as §1
A further experiment has as its target T6, ERF (Homo sapiens, UniProt P50548 1-548).
T6 sequence: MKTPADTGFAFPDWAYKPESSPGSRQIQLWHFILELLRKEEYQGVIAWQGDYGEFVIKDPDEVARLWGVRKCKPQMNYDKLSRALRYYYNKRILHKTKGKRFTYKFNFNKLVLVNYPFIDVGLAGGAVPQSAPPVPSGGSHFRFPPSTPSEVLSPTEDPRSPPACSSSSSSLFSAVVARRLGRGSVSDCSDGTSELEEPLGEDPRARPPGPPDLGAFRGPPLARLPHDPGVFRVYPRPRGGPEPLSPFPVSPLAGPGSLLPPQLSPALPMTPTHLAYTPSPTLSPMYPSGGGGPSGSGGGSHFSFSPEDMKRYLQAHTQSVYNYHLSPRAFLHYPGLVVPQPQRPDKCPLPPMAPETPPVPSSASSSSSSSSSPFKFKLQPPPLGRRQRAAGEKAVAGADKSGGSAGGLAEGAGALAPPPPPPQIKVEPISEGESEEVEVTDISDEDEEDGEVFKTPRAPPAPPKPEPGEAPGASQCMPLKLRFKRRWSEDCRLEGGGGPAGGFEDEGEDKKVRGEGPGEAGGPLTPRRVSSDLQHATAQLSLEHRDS
The settings on record: protein: recombinant; tags: N-terminal GST; dsDNA, one strand shown. Summed up: as §1

A further experiment has as its target T7, ETV3L (Homo sapiens, UniProt Q6ZN32 1-361).
T7 sequence: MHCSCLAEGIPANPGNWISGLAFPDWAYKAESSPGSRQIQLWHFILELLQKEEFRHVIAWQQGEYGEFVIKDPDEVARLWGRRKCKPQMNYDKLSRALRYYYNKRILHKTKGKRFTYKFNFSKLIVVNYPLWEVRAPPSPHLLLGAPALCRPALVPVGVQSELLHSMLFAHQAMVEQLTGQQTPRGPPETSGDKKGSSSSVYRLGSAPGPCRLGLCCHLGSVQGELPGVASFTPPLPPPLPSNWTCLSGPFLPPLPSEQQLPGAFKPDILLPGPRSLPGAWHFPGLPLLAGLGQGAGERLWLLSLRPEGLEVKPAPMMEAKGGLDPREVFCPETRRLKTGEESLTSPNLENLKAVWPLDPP
To be noted: protein: recombinant; tags: N-terminal GST; dsDNA, one strand shown. Summed up:
as §1

The next experiment addresses T8, ETS2 (Homo sapiens, UniProt P15036 1-469).
T8 sequence: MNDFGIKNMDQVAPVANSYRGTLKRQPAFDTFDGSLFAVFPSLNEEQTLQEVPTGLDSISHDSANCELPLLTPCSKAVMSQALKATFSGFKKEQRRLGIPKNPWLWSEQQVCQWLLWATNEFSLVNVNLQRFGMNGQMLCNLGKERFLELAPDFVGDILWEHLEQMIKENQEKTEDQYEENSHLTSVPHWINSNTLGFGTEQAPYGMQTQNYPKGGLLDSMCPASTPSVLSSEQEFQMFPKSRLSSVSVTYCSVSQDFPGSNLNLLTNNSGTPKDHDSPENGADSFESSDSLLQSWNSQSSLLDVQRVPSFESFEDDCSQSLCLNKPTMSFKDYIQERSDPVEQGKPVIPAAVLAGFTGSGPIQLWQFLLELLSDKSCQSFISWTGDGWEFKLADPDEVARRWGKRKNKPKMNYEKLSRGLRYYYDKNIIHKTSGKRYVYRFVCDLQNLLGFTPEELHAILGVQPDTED
The settings on record: protein: recombinant; tags: N-terminal GST; dsDNA, one strand shown. Summed up:
as §1

The next experiment has as its target T9, SPDEF (Homo sapiens, UniProt O95238 1-335).
T9 sequence: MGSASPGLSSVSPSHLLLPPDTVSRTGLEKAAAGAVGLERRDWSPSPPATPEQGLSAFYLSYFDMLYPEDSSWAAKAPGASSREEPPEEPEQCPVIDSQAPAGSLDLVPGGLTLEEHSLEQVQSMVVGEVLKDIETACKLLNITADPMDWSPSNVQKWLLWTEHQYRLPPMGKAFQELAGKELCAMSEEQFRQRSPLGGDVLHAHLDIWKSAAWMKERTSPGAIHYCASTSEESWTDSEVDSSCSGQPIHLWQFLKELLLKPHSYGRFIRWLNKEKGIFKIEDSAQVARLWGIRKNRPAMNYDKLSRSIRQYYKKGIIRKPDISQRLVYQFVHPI
To be noted: protein: recombinant; tags: N-terminal GST; dsDNA, one strand shown. Summed up: as §1

A further experiment deals with T10, ETV7 (Homo sapiens, UniProt Q9Y603 1-341).
T10 sequence: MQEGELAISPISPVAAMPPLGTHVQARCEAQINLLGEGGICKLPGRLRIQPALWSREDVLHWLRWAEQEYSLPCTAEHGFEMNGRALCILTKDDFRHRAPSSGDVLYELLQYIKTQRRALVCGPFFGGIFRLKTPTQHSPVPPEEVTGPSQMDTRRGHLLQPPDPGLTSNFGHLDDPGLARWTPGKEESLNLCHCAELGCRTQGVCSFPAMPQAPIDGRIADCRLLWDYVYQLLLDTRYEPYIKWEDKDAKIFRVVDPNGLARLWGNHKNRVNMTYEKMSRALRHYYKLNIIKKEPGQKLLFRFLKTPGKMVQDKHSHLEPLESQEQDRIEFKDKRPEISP
To be noted: protein: recombinant; tags: N-terminal GST; dsDNA, one strand shown. Summed up: as §1

A further experiment has as its target T11, ELF5 (Homo sapiens, UniProt Q9UKW6-2 1-255).
T11 sequence: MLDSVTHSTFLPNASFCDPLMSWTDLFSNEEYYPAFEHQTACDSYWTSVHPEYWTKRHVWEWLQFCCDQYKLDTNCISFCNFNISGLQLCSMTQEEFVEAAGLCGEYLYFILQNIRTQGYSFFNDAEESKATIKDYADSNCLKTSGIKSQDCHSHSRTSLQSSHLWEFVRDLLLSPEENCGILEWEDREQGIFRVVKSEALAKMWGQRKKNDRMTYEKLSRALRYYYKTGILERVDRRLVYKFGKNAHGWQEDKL
To be noted: protein: recombinant; tags: N-terminal GST; dsDNA, one strand shown. Summed up:
as §1

The target of the next experiment is T12, ETV3 (Homo sapiens, UniProt P41162-2 1-143).
T12 sequence: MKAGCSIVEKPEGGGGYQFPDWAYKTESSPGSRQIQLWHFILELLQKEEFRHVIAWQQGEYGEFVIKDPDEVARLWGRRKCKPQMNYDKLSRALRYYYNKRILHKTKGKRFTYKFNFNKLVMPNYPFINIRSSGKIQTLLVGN
The settings on record: protein: recombinant; tags: N-terminal GST; dsDNA, one strand shown. Summed up:
as §1

For the next experiment, the target named is ETV6 (Homo sapiens, UniProt P41212 1-452). To be noted: protein: recombinant; tags: N-terminal GST; dsDNA, one strand shown. Summed up:
as §1

ELF4, sequence (Q99607 whole entry): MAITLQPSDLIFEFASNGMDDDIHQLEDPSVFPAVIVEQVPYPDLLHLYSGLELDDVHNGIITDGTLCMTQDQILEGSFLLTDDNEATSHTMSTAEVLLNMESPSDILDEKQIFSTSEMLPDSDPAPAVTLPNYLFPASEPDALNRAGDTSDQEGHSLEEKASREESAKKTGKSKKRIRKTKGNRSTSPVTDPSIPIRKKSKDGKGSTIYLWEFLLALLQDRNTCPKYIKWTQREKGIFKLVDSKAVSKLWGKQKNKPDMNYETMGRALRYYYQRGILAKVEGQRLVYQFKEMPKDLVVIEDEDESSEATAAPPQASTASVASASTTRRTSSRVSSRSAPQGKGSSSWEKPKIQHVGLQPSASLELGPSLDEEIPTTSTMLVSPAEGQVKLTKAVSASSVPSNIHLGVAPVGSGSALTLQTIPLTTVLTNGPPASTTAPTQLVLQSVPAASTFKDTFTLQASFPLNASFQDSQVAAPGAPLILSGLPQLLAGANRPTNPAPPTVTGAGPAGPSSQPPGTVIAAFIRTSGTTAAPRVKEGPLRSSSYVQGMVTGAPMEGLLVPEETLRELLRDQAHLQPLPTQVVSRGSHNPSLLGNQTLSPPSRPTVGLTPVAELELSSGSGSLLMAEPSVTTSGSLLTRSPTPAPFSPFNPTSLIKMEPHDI
ETV5, sequence (P41161 whole entry): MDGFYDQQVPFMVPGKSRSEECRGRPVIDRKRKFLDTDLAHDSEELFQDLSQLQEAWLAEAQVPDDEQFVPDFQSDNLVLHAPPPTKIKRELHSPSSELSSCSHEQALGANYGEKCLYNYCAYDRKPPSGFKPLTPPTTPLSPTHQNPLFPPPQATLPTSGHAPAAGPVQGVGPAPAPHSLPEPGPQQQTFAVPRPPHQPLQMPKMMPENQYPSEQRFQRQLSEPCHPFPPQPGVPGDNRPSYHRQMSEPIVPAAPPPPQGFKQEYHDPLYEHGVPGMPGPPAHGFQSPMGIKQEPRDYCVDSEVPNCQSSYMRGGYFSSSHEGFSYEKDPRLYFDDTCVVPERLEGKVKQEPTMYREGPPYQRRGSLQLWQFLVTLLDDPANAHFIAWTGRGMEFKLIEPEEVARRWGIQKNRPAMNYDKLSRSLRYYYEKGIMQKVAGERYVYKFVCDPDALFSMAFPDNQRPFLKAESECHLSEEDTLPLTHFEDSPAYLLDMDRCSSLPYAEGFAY
CRX, sequence (O43186 whole entry): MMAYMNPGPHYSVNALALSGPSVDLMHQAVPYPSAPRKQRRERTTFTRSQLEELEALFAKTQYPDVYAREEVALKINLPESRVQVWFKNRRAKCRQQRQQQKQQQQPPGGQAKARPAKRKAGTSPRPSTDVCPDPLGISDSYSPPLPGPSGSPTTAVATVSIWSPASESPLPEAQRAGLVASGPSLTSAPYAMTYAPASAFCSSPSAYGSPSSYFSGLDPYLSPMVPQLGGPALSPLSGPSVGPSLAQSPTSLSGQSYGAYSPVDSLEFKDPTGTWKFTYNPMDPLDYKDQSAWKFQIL
HSF1, sequence (Q00613 whole entry): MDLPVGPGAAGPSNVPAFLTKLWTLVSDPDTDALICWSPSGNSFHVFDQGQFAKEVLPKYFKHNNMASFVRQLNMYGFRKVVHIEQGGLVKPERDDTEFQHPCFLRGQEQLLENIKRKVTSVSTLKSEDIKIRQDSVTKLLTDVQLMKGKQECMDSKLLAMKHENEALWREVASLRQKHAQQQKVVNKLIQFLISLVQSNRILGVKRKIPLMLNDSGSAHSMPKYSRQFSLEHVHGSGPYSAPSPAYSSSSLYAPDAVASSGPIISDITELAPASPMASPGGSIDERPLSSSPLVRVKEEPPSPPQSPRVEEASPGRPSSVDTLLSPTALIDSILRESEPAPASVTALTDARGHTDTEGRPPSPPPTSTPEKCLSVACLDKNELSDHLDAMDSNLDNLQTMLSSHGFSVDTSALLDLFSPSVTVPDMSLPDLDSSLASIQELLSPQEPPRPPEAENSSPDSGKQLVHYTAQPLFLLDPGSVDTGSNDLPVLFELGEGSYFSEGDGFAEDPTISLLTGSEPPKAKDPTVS
ETV6, sequence (P41212 whole entry): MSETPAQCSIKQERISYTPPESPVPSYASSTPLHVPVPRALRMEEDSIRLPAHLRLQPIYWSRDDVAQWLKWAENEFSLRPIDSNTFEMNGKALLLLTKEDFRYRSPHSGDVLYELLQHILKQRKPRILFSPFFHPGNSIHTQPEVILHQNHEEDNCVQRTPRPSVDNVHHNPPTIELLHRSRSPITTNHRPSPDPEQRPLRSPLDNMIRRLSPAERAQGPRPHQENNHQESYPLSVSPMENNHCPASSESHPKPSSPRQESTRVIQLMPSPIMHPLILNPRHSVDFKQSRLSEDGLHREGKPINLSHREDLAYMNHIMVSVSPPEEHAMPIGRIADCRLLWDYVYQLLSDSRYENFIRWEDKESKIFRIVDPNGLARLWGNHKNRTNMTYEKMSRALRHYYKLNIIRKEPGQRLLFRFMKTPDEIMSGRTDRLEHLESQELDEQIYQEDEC
ETV1, sequence (P50549 whole entry): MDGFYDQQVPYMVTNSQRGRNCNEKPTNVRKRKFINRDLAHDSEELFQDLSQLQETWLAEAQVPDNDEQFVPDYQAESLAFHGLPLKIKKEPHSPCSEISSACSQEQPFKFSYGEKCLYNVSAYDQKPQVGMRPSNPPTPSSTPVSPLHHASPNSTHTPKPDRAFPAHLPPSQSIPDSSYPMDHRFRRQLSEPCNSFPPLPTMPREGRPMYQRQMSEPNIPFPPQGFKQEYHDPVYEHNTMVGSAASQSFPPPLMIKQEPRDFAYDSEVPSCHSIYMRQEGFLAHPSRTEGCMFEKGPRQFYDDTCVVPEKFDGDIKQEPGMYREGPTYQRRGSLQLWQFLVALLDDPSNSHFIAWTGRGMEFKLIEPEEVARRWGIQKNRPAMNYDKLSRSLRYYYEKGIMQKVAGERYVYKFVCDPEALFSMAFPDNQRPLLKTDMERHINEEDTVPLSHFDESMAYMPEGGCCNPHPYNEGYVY

Turning to TTTCGA, the binding signal with FEV was 1.48 fold enrichment (6-mer frequency, TF over GST control); with ETV5 it was 1.54 fold enrichment (6-mer frequency, TF over GST control); with HSF1, 2.5 fold enrichment (6-mer frequency, TF over GST control); with SPIC it was 1.18 fold enrichment (6-mer frequency, TF over GST control); with ELF4, 1.57 fold enrichment (6-mer frequency, TF over GST control); with ELK4, 1.5 fold enrichment (6-mer frequency, TF over GST control). Moreover, the binding signal in the experiment with ETV2 is 1.32 fold enrichment (6-mer frequency, TF over GST control); with ELF3 it was 1.39 fold enrichment (6-mer frequency, TF over GST control); in the experiment with CRX it was 1.86 fold enrichment (6-mer frequency, TF over GST control); with ETV1 it was 1.5 fold enrichment (6-mer frequency, TF over GST control); with ERF, 1.61 fold enrichment (6-mer frequency, TF over GST control); with ETV3L it was 1.54 fold enrichment (6-mer frequency, TF over GST control). Further, the binding signal in the experiment with ETS2 was 1.42 fold enrichment (6-mer frequency, TF over GST control); with SPDEF, 1.34 fold enrichment (6-mer frequency, TF over GST control); in the experiment with ETV7 it was 1.29 fold enrichment (6-mer frequency, TF over GST control); in the experiment with ELF5, 1.42 fold enrichment (6-mer frequency, TF over GST control); in the experiment with ETV3, 1.41 fold enrichment (6-mer frequency, TF over GST control); with ETV6 it was 1.33 fold enrichment (6-mer frequency, TF over GST control).
